# According to ChEMBL document CHEMBL3988442, “University of Dundee, Small-Polar-MMV Screening Library” (2021):
# The campaign covered roughly 69,000 compounds. About 1,000 (1.4%) showed an effect of 50% or more. For the sample, strong results were picked, then their nearest neighbours and some compounds at random.
# Test system: Leishmania donovani
# Assay: Leishmania intramacrophage assay
# Assay type: functional, organism-based
# Parameters: scale not given: in the data most compounds retested in dose-response had high values
compound,measurement,setting,value
O=C1CCCN1c1cccc(CNCc2nc(-c3ccco3)no2)c1,Percent Effect,"30.3 µM, […]",-19.6%
Cc1ccc2nc(CN(C)Cc3n[nH]c4c3CCCCC4)[nH]c2c1C,Percent Effect,"30.3 µM, […]",99.15%
Cc1ccc2[nH]c(CN(C)Cc3ccccc3C(=O)O)nc2c1,Percent Effect,"30.3 µM, […]",25.21%
CN(Cc1cc2n(n1)CCNC2)Cc1n[nH]c2c1CCCCC2,Percent Effect,"30.3 µM, […]",33.41%
COc1nc2cc(C)ccc2cc1CN(C)Cc1n[nH]c2c1CCCC2,Percent Effect,"30.3 µM, […]",19.2%
Cc1ccc2[nH]c(CN(C)Cc3n[nH]c4c3CCC4)nc2c1,Percent Effect,"30.3 µM, […]",65.71%
Cc1ccc2nc(CN(C)Cc3[nH]nc4c3CCC4)[nH]c2c1C,Percent Effect,"30.3 µM, […]",40.9%
CC(C)C(C(=O)N1CCN(c2ccncc2)CC1)n1cncn1 (stereo unspecified),Percent Effect,"30 µM, 30.03 µM",24.05%
CCOc1ccc(Cl)c(C(=O)N2CCCN(CC(N)=O)CC2)n1,Percent Effect,30 µM,-7.749%
N#Cc1cc2c(=O)n(CC(O)C(F)(F)F)ccc2[nH]c1=O (stereo unspecified),Percent Effect,"30.3 µM, […]",28.06%
N#Cc1cc2c(=O)n(CC(O)Cc3ccccc3)ccc2[nH]c1=O (stereo unspecified),Percent Effect,"30.3 µM, […]",33.38%
N#Cc1cc2c(=O)n(CC(O)c3cccc(O)c3)ccc2[nH]c1=O (stereo unspecified),Percent Effect,"30.3 µM, […]",52.32%
Cc1cnc(N2CCC3(CC(=O)N(Cc4csc(C)n4)C3)C2)nc1.O=C(O)C(F)(F)F (stereo unspecified),Percent Effect,"30.3 µM, […]",-11.16%
COCCC(=O)N1CCC2(CCN(Cc3cccc(F)c3)CC2)C1.O=C(O)C(F)(F)F,Percent Effect,"30.3 µM, […]",10.96%
CN1CCNC(=O)C12CCN(Cc1ccco1)CC2.O=C(O)C(F)(F)F.O=C(O)C(F)(F)F,Percent Effect,"30.3 µM, […]",23.48%
O=C(O)C(F)(F)F.c1cnc(N2CCOC3(CCN(CC4CCOC4)CC3)C2)nc1 (stereo unspecified),Percent Effect,"30.3 µM, […]",38.06%
COCC(=O)N1CCC2(CCN(Cc3ccc(C)cc3)CC2)CC1.O=C(O)C(F)(F)F,Percent Effect,"30.3 µM, […]",16.03%
CN1CCOCC12CCN(Cc1ccoc1)CC2.O=C(O)C(F)(F)F.O=C(O)C(F)(F)F,Percent Effect,"30.3 µM, […]",10.68%
Cc1ccc(CN2CCOC3(CCN(CC4CCOC4)CC3)C2)cc1.O=C(O)C(F)(F)F.O=C(O)C(F)(F)F (stereo unspecified),Percent Effect,"30.3 µM, […]",54.23%
COCCC(=O)N1CC2(CCN(Cc3cccc(Cl)c3)CC2)C1.O=C(O)C(F)(F)F,Percent Effect,"30 µM, 30.03 µM",20.28%
Cc1ccc(CN2CCC3(CC2)CCN(Cc2ccoc2)CC3)cc1.O=C(O)C(F)(F)F.O=C(O)C(F)(F)F,Percent Effect,"30.3 µM, […]",75.99%
COCCC(=O)N1CCC2(CCN(Cc3ccc(C)cc3)CC2)C1.O=C(O)C(F)(F)F,Percent Effect,"30.3 µM, […]",52.88%
CC(=O)N1CCC12CCN(Cc1ccco1)CC2.O=C(O)C(F)(F)F,Percent Effect,"30.3 µM, […]",4.08%
Cc1ccc(CN2CCC3(CC2)CCN(Cc2ccco2)CC3)cc1.O=C(O)C(F)(F)F.O=C(O)C(F)(F)F,Percent Effect,"30.3 µM, […]",86.21%
Cc1cc(C(=O)N2C[C@@H]3OCCN(CCN4CCCC4)[C@@H]3C2)c(C)o1.O=C(O)C(F)(F)F,Percent Effect,"30.3 µM, […]",6.684%
Cc1cc(C(=O)Nc2ccc3c(ccn3CCN3CCOCC3)c2)on1,Percent Effect,"30.3 µM, […]",-2.631%
CC(C)SCC(=O)N1CCc2c(nc(N(C)C)nc2N(C)C)C1,Percent Effect,"30 µM, 30.03 µM",7.439%
CC(C)C(C)(C#N)NC(=O)Cn1cc(C(N)=O)c(-c2ccccc2)n1 (stereo unspecified),Percent Effect,"30.3 µM, […]",-11.84%
CCOCC(=O)NCCn1ccc(-c2ccccn2)n1,Percent Effect,"30.3 µM, […]",14.51%
CCOc1ccc(Cl)cc1C(C(=O)O)N1CCOCC1 (stereo unspecified),Percent Effect,"30.3 µM, […]",26.6%
CC(Cn1cncc1-c1cnn(C2CCCCC2)c1)N1CCCCC1.Cl (stereo unspecified),Percent Effect,"30.3 µM, […]",20.46%
CC(O)CN1CCN(C(=O)CN(C)c2ccc(C#N)cn2)CC1 (stereo unspecified),Percent Effect,"30.3 µM, […]",-1.14%
Cn1ccnc1CN1CCC2(CC1)CCN(Cc1ccoc1)C2.O=C(O)C(F)(F)F.O=C(O)C(F)(F)F,Percent Effect,"30.3 µM, […]",10.21%
CS(=O)(=O)N1CCOCC2(CN(Cc3ccco3)CCO2)C1.O=C(O)C(F)(F)F (stereo unspecified),Percent Effect,"30 µM, 30.03 µM",-12.04%
COCCC(=O)N1CC2(CCN(Cc3ccncc3)CC2)C1,Percent Effect,"30.3 µM, […]",34.97%
O=C(O)C(F)(F)F.O=C(O)C(F)(F)F.O=C(O)C(F)(F)F.c1coc(CN2CCOC3(COCCN(Cc4ccncc4)C3)C2)c1 (stereo unspecified),Percent Effect,"30.3 µM, […]",52.19%
Cc1ccc(CN2CCN(Cc3ccncc3)CC2=O)cc1,Percent Effect,"30.3 µM, […]",-11.56%
Cc1ccc(CN2CCCC3(CCN(Cc4ccoc4)CC3)C2)cc1.O=C(O)C(F)(F)F.O=C(O)C(F)(F)F,Percent Effect,"30.3 µM, […]",70.84%
CN(C)CC(=O)N1CCC2(CCc3cc(-c4cccnc4)ccc32)CC1.O=C(O)C(F)(F)F.O=C(O)C(F)(F)F,Percent Effect,"30.3 µM, […]",37.66%
Cc1ccc(CN2CCOC3(COCCN(Cc4ccncc4)C3)C2)o1.O=C(O)C(F)(F)F.O=C(O)C(F)(F)F.O=C(O)C(F)(F)F (stereo unspecified),Percent Effect,"30.3 µM, […]",5.942%
O=C(O)C(F)(F)F.O=C(O)C(F)(F)F.c1cncc(-c2ccc3c(c2)CCC32CCN(Cc3ccco3)CC2)c1,Percent Effect,"30.3 µM, […]",59.2%
O=C(O)C(F)(F)F.O=C(O)C(F)(F)F.c1cncc(-c2ccc3c(c2)CCC32CCN(Cc3nccs3)CC2)c1,Percent Effect,"30.3 µM, […]",20.15%
Cc1ccc(CN2CCC3(CCN(Cc4ccncc4)CC3)CC2)cc1,Percent Effect,"30.3 µM, […]",75.36%
COCCN1CC[C@@H]2O[C@@H](COCC(=O)N3CCCC3)CC[C@@H]21.O=C(O)C(F)(F)F,Percent Effect,"30 µM, 30.03 µM",27.81%
CO[C@H]1CO[C@@]2(CCCN(C(=O)N(C)C)C2)C1,Percent Effect,"30.3 µM, […]",25.22%
O=C(NCCCn1nc2ccccn2c1=O)NCCC1CCC1,Percent Effect,"30.3 µM, […]",27.05%
CCNc1cc2c(nn1)CCN(C(=O)c1ccc3cc[nH]c3c1)C2,Percent Effect,"30 µM, 30.03 µM",18.46%
CC(C)(CO)Nc1ccc(-c2nc(-c3ccccc3F)no2)cn1,Percent Effect,"30.3 µM, […]",-6.29%
CNCCNc1ccc(-c2nc(-c3cccc(OC)c3OC)no2)cn1,Percent Effect,"30.3 µM, […]",11.62%
COc1cccc(-c2noc(-c3ccc(NCCCN)nc3)n2)c1OC,Percent Effect,"30.3 µM, […]",10.02%
OC[C@@H]1CCCN1c1ccc(-c2nc(COc3ccccc3)no2)cn1,Percent Effect,"30.3 µM, […]",-6.4%
COc1cccc(-c2noc(-c3ccc(NCCCO)nc3)n2)c1OC,Percent Effect,"30.3 µM, […]",59.5%
CN(C)CCN(C)c1ccc(-c2nc(COc3ccccc3)no2)cn1,Percent Effect,"30.3 µM, […]",42.47%
CN(C)CCNc1ccc(-c2nc(-c3ccccc3F)no2)cn1,Percent Effect,"30.3 µM, […]",51.45%
CSCC[C@@H](CO)Nc1ccc(-c2nc(-c3ccccc3F)no2)cn1,Percent Effect,"30.3 µM, […]",-35.38%
CN(C)CCNc1ccc(-c2nc(COc3ccccc3)no2)cn1,Percent Effect,"30.3 µM, […]",58.19%
